Compounds with a hit are over-represented: about 0.53% of the library has one in this group of screens.
PrP 5UTR inh – inhibition of PrP 5' UTR reporter expression; cell-based PrP 5' UTR mRNA reporter, plate reader; inhibition, % (no concentration beside the values); hit rate 0.35% among 340,000; AID 488862; in the data active = inhibition above about 52%
Yp Topo-I inh – inhibitors of Yersinia pestis topoisomerase I; Y. pestis Topo-I cleavage product accumulation, plate reader; activity, % at 10 µM; hit rate 0.064% among 360,000; AID 504884; in the data active = activity above about 50%, passing the limit was not always enough
Mtb BioA inh – BioA (M. tuberculosis) enzyme inhibition; purified M. tuberculosis BioA enzyme, plate reader; inhibition, % at 9.99 µM; hit rate 0.096% among 360,000; AID 602481; in the data active = inhibition above about 40%
TcdB inh – TcdB glycohydrolase inhibition; P18177; TcdB glycohydrolase enzymatic assay, plate reader; inhibition, % at 9.99 µM; hit rate 0.24% among 350,000; AID 652162; in the data active = inhibition above about 10%
PrP UTR cherry – prion 5' UTR mRNA inhibition, cherry-pick retest; hit rate 48% among 1,100; cell-based prion protein 5' UTR reporter, plate reader; shares compounds with PrP 5UTR inh; AID 504592; inhibition, % at 2.5 µM; in the data active = inhibition above about 54%
Numbers stand for hits.

How did CCN(CC)S(=O)(=O)c1ccc(C(=O)NCCc2ccccn2)cc1 do in these assays?
PrP 5UTR inh: 78; Yp Topo-I inh: inactive; Mtb BioA inh: inactive; TcdB inh: inactive; PrP UTR cherry: inactive

Results for Cc1cc(C(=O)COC(=O)c2ccccc2Br)c(C)n1CC1CCCO1 (configuration not stated) ?
PrP 5UTR inh: 77; Yp Topo-I inh: inactive; Mtb BioA inh: inactive; TcdB inh: inactive; PrP UTR cherry: 71

How did CC(C)Cn1c(N2CCN(C(=O)c3cccs3)CC2)nc2ccccc21 do in these assays?
PrP 5UTR inh: inactive; Yp Topo-I inh: inactive

Results for C[C@@H]1CCCCO[C@@H](CN(C)C(=O)NC2CCCCC2)[C@@H](C)CN([C@@H](C)CO)C(=O)c2cc(NC(=O)Nc3ccccc3)ccc2O1 ?
Mtb BioA inh: inactive; TcdB inh: inactive

Results for O=C(Nc1nc2cc3c(cc2s1)OCCO3)C1=COCCO1 ?
PrP 5UTR inh: 92; Yp Topo-I inh: inactive; Mtb BioA inh: inactive; TcdB inh: inactive; PrP UTR cherry: 86

How did COC(=O)C[C@H]1C[C@H]2c3cc(NC(=O)CC4CC4)ccc3O[C@H]2[C@@H](CO)O1 do in these assays?
Mtb BioA inh: inactive; TcdB inh: inactive

What do the screens show for `C[C@@H]1CN([C@H](C)CO)S(=O)(=O)c2ccc(Br)cc2O[C@@H]1CN(C)C(=O)CN(C)C`?
Mtb BioA inh: inactive; TcdB inh: inactive

Results for COC(=O)Cc1ccc(NC(=O)c2ccc(C(C)(C)C)cc2)cc1 ?
PrP 5UTR inh: 79; Yp Topo-I inh: inactive; Mtb BioA inh: inactive; PrP UTR cherry: 65

Results for O=C1c2ccccc2C(O)(c2ncc[nH]2)N1C1CCCCC1 (configuration not stated) ?
PrP 5UTR inh: 69; Yp Topo-I inh: inactive; Mtb BioA inh: inactive; PrP UTR cherry: inactive

What do the screens show for `Cc1ccsc1C(=O)OCC(=O)c1cc(C)n(C)c1C`?
PrP 5UTR inh: 59; Yp Topo-I inh: inactive; Mtb BioA inh: inactive; TcdB inh: inactive; PrP UTR cherry: 63

How did O=C(Nc1nc2ccc(F)cc2s1)C1=COCCO1 do in these assays?
PrP 5UTR inh: inactive; Yp Topo-I inh: inactive; Mtb BioA inh: inactive; TcdB inh: inactive

How did O=C(NCCc1ccccn1)c1ccc(NS(=O)(=O)c2ccc(F)cc2)cc1 do in these assays?
PrP 5UTR inh: inactive; Yp Topo-I inh: inactive; Mtb BioA inh: inactive; TcdB inh: inactive

How did Nc1ccc(Sc2ccc([N+](=O)[O-])cc2)cc1 do in these assays?
PrP 5UTR inh: inactive; Yp Topo-I inh: inactive; TcdB inh: inactive

Results for CCCN(CCC)S(=O)(=O)c1ccc(C(=O)O)cc1 ?
PrP 5UTR inh: inactive; Yp Topo-I inh: inactive; Mtb BioA inh: inactive; TcdB inh: inactive

Results for COc1ccc(C(C)=O)cc1CSc1nc2cc(Cl)ccc2o1 ?
PrP 5UTR inh: 57; Yp Topo-I inh: inactive; Mtb BioA inh: inactive; PrP UTR cherry: inactive

Results for COc1ccccc1-c1ccc([C@H]2[C@H](CO)N(C(C)=O)C23CN(C(C)=O)C3)cc1 ?
TcdB inh: inactive

Results for Cn1c(=O)c2[nH]c(N=Nc3ccc(N)cc3N)nc2n(C)c1=O ?
PrP 5UTR inh: 71; Yp Topo-I inh: inactive; TcdB inh: inactive; PrP UTR cherry: inactive

How did O=C(Nc1ccc(F)cc1)N1C[C@H]2[C@@H](c3ccccc31)[C@@H](CO)N2C(=O)Cc1ccccc1 do in these assays?
Mtb BioA inh: inactive; TcdB inh: inactive

What do the screens show for `CCN(CC)S(=O)(=O)c1ccc(C(=O)O)cc1`?
PrP 5UTR inh: 80; Yp Topo-I inh: inactive; Mtb BioA inh: inactive; TcdB inh: inactive; PrP UTR cherry: inactive

What do the screens show for `CC(C)(C)c1ccc(C(=O)Nc2ccc(Cl)cc2)cc1`?
PrP 5UTR inh: inactive; Yp Topo-I inh: inactive; TcdB inh: inactive

Results for CC=Cc1ccc2n(c1=O)C[C@H]1[C@H](CO)[C@@H](C(=O)NCCC)[C@@H]2N1S(=O)(=O)c1cn(C)cn1 (mixture of isomers) ?
Mtb BioA inh: inactive

What do the screens show for `CN(C)CC#Cc1ccc([C@@H]2[C@H](CO)N3CCCCN(S(=O)(=O)c4ccccc4F)C[C@@H]23)cc1`?
Mtb BioA inh: inactive; TcdB inh: inactive

Results for O=C(Nc1cccc(Cl)c1)N[C@H]1CC[C@@H](CCNC(=O)C2CCCC2)O[C@@H]1CO ?
Mtb BioA inh: inactive; TcdB inh: inactive

Results for C[C@@H]1CCCCO[C@H](CN(C)Cc2ccc3c(c2)OCO3)[C@H](C)CN([C@H](C)CO)C(=O)c2cc(NC(=O)Nc3ccccc3)ccc2O1 ?
Mtb BioA inh: inactive; TcdB inh: inactive

What do the screens show for `Cc1ccc(C(=O)c2cc([N+](=O)[O-])ccc2N2CCCCC2)cc1`?
PrP 5UTR inh: 56; Yp Topo-I inh: inactive; PrP UTR cherry: 86
